Where “and” joins values, the source holds several entries; their conditions need not be identical. Equal values may be shown once. The campaign covered roughly 5,500 compounds. About 2,000 (36%) were called active. Inconclusive results (about 18%) are left out. No stated cut-off is given here; in the data, active means normalized growth mostly below about 0.91 (no sharp cut-off); inconclusive means no clear call, values can overlap the other calls; inactive means mostly above about 0.92. The list shows a part of the results.
Experiment: chemical genetic growth profiling, strain panel (AID 1159580);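 further: tested at 20 µM; growth read once vehicle control cultures reached saturation at 30 °C; 1 = growth at the plate median or of vehicle wells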
Conditions: growth OD

Measured: normalized growth

CN1C2CCC1CC(OC(c1ccccc1)c1ccccc1N)C2 (stereo unspecified)
inactive: S. cerevisiae deletion strains, locus YJR075W, strain HOC1, stronger effect = lower value 0.997 and 1.08 | S. cerevisiae deletion strains, locus YKL009W, strain mrt4, stronger effect = lower value 1.03 | S. cerevisiae deletion strains, locus YKL068W, stronger effect = lower value 1.01 | S. cerevisiae deletion strains, locus YKL085W, strain MDH1 (second series), stronger effect = lower value 1 | S. cerevisiae deletion strains, locus YKL085W, strain MDH1, stronger effect = lower value 1 | S. cerevisiae deletion strains, locus YKL160W, strain elf1, stronger effect = lower value 1 | S. cerevisiae deletion strains, locus YKL190W, strain CNB1, stronger effect = lower value 1 | S. cerevisiae deletion strains, locus YKR001C, strain vps1, stronger effect = lower value 1.02 | S. cerevisiae deletion strains, locus YKR026C, strain gcn3, stronger effect = lower value 0.99 | S. cerevisiae deletion strains, locus YKR091W, strain srl3, stronger effect = lower value 0.996 | S. cerevisiae deletion strains, locus YLL001W, strain dnm1, stronger effect = lower value 1.01 | S. cerevisiae deletion strains, locus YLL026W, stronger effect = lower value 0.982 | S. cerevisiae deletion strains, locus YLL041C, strain sdh2, stronger effect = lower value 1 | S. cerevisiae deletion strains, locus YLR027C, strain aat2, stronger effect = lower value 0.986 | S. cerevisiae deletion strains, locus YLR039C, strain RIC1, stronger effect = lower value 1.02 | S. cerevisiae deletion strains, locus YLR058C, strain SHM2, stronger effect = lower value 1 | S. cerevisiae deletion strains, locus YLR102C, strain apc9, stronger effect = lower value 1.01 | S. cerevisiae deletion strains, locus YLR113W, strain HOG1, stronger effect = lower value 1.05 | S. cerevisiae deletion strains, locus YLR221C, strain rsa3, stronger effect = lower value 0.998 | S. cerevisiae deletion strains, locus YLR258W, strain gsy2, stronger effect = lower value 1 | S. cerevisiae deletion strains, locus YLR262C, strain YPT6 (second series), stronger effect = lower value 1.03 | S. cerevisiae deletion strains, locus YLR262C, strain YPT6, stronger effect = lower value 1.02 | S. cerevisiae deletion strains, locus YLR268W, strain sec22, stronger effect = lower value 1.01 | S. cerevisiae deletion strains, locus YLR320W, strain mms22, stronger effect = lower value 0.994 | S. cerevisiae deletion strains, locus YLR330W, strain CHS5, stronger effect = lower value 1.01 | S. cerevisiae deletion strains, locus YLR342W, strain FKS1 (second series), stronger effect = lower value 1.02 | S. cerevisiae deletion strains, locus YLR342W, strain FKS1, stronger effect = lower value 0.994 | S. cerevisiae deletion strains, locus YLR357W, strain rsc2, stronger effect = lower value 0.979 | S. cerevisiae deletion strains, locus YLR370C, strain arc18, stronger effect = lower value 0.978 | S. cerevisiae deletion strains, locus YLR371W, strain rom2, stronger effect = lower value 1.01 | S. cerevisiae deletion strains, locus YLR384C, strain iki3, stronger effect = lower value 1 | S. cerevisiae deletion strains, locus YLR418C, strain cdc73, stronger effect = lower value 0.994 | S. cerevisiae deletion strains, locus YML016C, strain PPZ1, stronger effect = lower value 1 | S. cerevisiae deletion strains, locus YML032C, strain rad52, stronger effect = lower value 1.03 | S. cerevisiae deletion strains, locus YML120C, strain ndi1, stronger effect = lower value 0.988 | S. cerevisiae deletion strains, locus YML124C, strain tub3, stronger effect = lower value 1.02 | S. cerevisiae deletion strains, locus YMR058W, strain fet3, stronger effect = lower value 1 | S. cerevisiae deletion strains, locus YMR078C, strain ctf18, stronger effect = lower value 1.02 | S. cerevisiae deletion strains, locus YMR125W, strain sto1, stronger effect = lower value 0.992 | S. cerevisiae deletion strains, locus YMR129W, stronger effect = lower value 0.997 | S. cerevisiae deletion strains, locus YMR205C, strain PFK2, stronger effect = lower value 0.981 | S. cerevisiae deletion strains, locus YMR223W, strain ubp8, stronger effect = lower value 1.01 | S. cerevisiae deletion strains, locus YMR231W, strain pep5, stronger effect = lower value 0.999 | S. cerevisiae deletion strains, locus YMR263W, strain SAP30, stronger effect = lower value 0.999 and 1 | S. cerevisiae deletion strains, locus YMR307W, strain GAS1, stronger effect = lower value 1 | S. cerevisiae deletion strains, locus YNL067W, strain RPL9B, stronger effect = lower value 1.01 | S. cerevisiae deletion strains, locus YNL071W, strain lat1, stronger effect = lower value 1 | S. cerevisiae deletion strains, locus YNL128W, strain TEP1, stronger effect = lower value 0.993 | S. cerevisiae deletion strains, locus YNL153C, strain GIM3, stronger effect = lower value 1 | S. cerevisiae deletion strains, locus YNL175C, strain NOP13, stronger effect = lower value 1.01 | S. cerevisiae deletion strains, locus YNL183C, strain NPR1, stronger effect = lower value 0.92 | S. cerevisiae deletion strains, locus YNL197C, strain WHI3, stronger effect = lower value 1.02 | S. cerevisiae deletion strains, locus YNL209W, strain ssb2, stronger effect = lower value 1.01 | S. cerevisiae deletion strains, locus YNL224C, strain SQS1, stronger effect = lower value 1.03 | S. cerevisiae deletion strains, locus YNL233W, strain BNI4, stronger effect = lower value 1.01 | S. cerevisiae deletion strains, locus YNL248C, strain rpa49, stronger effect = lower value 0.995 | S. cerevisiae deletion strains, locus YNL250W, strain rad50, stronger effect = lower value 1.02 | S. cerevisiae deletion strains, locus YNL271C, strain bni1, stronger effect = lower value 1 | S. cerevisiae deletion strains, locus YNL298W, strain CLA4, stronger effect = lower value 1.01 | S. cerevisiae deletion strains, locus YNL307C, strain MCK1, stronger effect = lower value 1 | S. cerevisiae deletion strains, locus YNL322C, strain KRE1 (second series), stronger effect = lower value 1 | S. cerevisiae deletion strains, locus YNL322C, strain KRE1, stronger effect = lower value 0.996 | S. cerevisiae deletion strains, locus YNR049C, strain mso1, stronger effect = lower value 0.996 | S. cerevisiae deletion strains, locus YNR052C, strain pop2, stronger effect = lower value 1.01 | S. cerevisiae deletion strains, locus YOL006C, strain TOP1, stronger effect = lower value 0.986 | S. cerevisiae deletion strains, locus YOL012C, strain htz1 1.61 | S. cerevisiae deletion strains, locus YOL147C, strain pex11, stronger effect = lower value 1.02 | S. cerevisiae deletion strains, locus YOR001W, strain rrp6, stronger effect = lower value 1.01 | S. cerevisiae deletion strains, locus YOR061W, strain CKA2, stronger effect = lower value 1.01 | S. cerevisiae deletion strains, locus YOR069W, strain VPS5, stronger effect = lower value 1 | S. cerevisiae deletion strains, locus YOR070C, strain gyp1, stronger effect = lower value 1.01 | S. cerevisiae deletion strains, locus YOR080W, strain dia2, stronger effect = lower value 0.985 | S. cerevisiae deletion strains, locus YOR083W, strain WHI5 (second series), stronger effect = lower value 1.02 | S. cerevisiae deletion strains, locus YOR083W, strain WHI5, stronger effect = lower value 1 | S. cerevisiae deletion strains, locus YOR106W, strain vam3, stronger effect = lower value 1.01 | S. cerevisiae deletion strains, locus YOR136W, strain idh2, stronger effect = lower value 1.03 | S. cerevisiae deletion strains, locus YOR144C, strain elg1, stronger effect = lower value 1.01 | S. cerevisiae deletion strains, locus YOR184W, strain ser1, stronger effect = lower value 1.04 | S. cerevisiae deletion strains, locus YOR231W, strain MKK1, stronger effect = lower value 0.977 | S. cerevisiae deletion strains, locus YOR265W, strain rbl2, stronger effect = lower value 1.01 | S. cerevisiae deletion strains, locus YOR270C, strain vph1, stronger effect = lower value 1.03 | S. cerevisiae deletion strains, locus YOR290C, strain snf2, stronger effect = lower value 1.01 | S. cerevisiae deletion strains, locus YOR316C, strain cot1, stronger effect = lower value 1.02 | S. cerevisiae deletion strains, locus YPL051W, strain arl3, stronger effect = lower value 0.989 | S. cerevisiae deletion strains, locus YPL055C, strain LGE1, stronger effect = lower value 1.01 | S. cerevisiae deletion strains, locus YPL078C, strain atp4, stronger effect = lower value 1.01 | S. cerevisiae deletion strains, locus YPL106C, strain sse1, stronger effect = lower value 0.957 | S. cerevisiae deletion strains, locus YPL240C, strain hsp82, stronger effect = lower value 1.02 | S. cerevisiae deletion strains, locus YPL241C, strain CIN2, stronger effect = lower value 0.998 and 1 | S. cerevisiae deletion strains, locus YPL256C, strain CLN2, stronger effect = lower value 0.986 | S. cerevisiae deletion strains, locus YPR119W, strain clb2, stronger effect = lower value 0.999 | S. cerevisiae deletion strains, locus YPR141C, strain kar3, stronger effect = lower value 1.02 | S. cerevisiae deletion strains, locus YPR163C, strain tif3, stronger effect = lower value 1.03 | S. cerevisiae deletion strains, locus YPR167C, strain met16, stronger effect = lower value 1.02 | S. cerevisiae deletion strains, strain wtn01, stronger effect = lower value 1.02 | S. cerevisiae strains, strain wild type, stronger effect = lower value 0.984

From PubChem BioAssay AID1159580 (chemical genetic matrix, 2015)
